Source: PubChem BioAssay (Tox21)
Values joined by “and” are separate entries in the source; they are usually repeats but may differ in a detail not shown here. Equal values may be shown once. Results filed as inconclusive are left out. Entries that show only a call come without a potency. Where a structure was tested more than once in an assay, its records may differ in their call. Active and inactive are the calls of the source. Unless noted, calls follow the shape of the dose curve; as a rule, active = well fitted curve in the direction sought with a large enough effect in the repeat runs; inconclusive = weak or mixed curves; inactive = no such curve, though single readings can be large; an effect the other way counts as inactive or inconclusive.

How the values were obtained:
[1] = qHTS assay to identify small molecule antagonists of the glucocorticoid receptor (GR) signaling pathway - cell viability counter screen (AID 720693); also: nearly all actives have a fitted effect of over 55% in size
[2] = qHTS assay for identifying genotoxic compounds that show differential cytotoxicity against isogenic chicken DT40 cell lines with known DNA damage response pathways - wild type cell line (AID 743012); also: nearly all actives have a fitted effect of over 60% in size; also: potency is read from the fitted curve at half-maximal effect
Outline: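 Viability by ATP luminescence (CellTiter-Glo, 30 min RT) after 40 h compound treatment at 37 C/5% CO2, using 300 parental DNA repair-proficient DT40 cells per well.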

[3] = qHTS assay for identifying genotoxic compounds that show differential cytotoxicity against isogenic chicken DT40 cell lines with known DNA damage response pathways - Rev3 mutant cell line (AID 743014); also: nearly all actives have a fitted effect of over 55% in size; also: potency is read from the fitted curve at half-maximal effect
[4] = qHTS assay for identifying genotoxic compounds that show differential cytotoxicity against isogenic chicken DT40 cell lines with known DNA damage response pathways - Rad54/Ku70 mutant cell line (AID 743015); also: nearly all actives have a fitted effect of over 60% in size; also: potency is read from the fitted curve at half-maximal effect
[5] = qHTS assay to identify small molecule antagonists of the androgen receptor (AR) signaling pathway - cell viability counter screen (AID 743033; also: nearly all actives have a fitted effect of over 45% in size)
[6] = qHTS assay to identify small molecule antagonists of the androgen receptor (AR) signaling pathway using the MDA cell line - cell viability counter screen (AID 743041; also: nearly all actives have a fitted effect of over 45% in size)
Outline: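 Viability read by CellTiter-Fluor fluorescence in the same wells as the antagonist screen, added after 15.5 h of a 16 h, 37C exposure. Human breast carcinoma MDA-kb2 AR-luc cells, compounds co-dosed with agonist R1881.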

[7] = molecular target: Androgen receptor (Homo sapiens) (UniProt P10275); assay: qHTS assay to identify small molecule antagonists of the androgen receptor (AR) signaling pathway (AID 743035; active = well fitted inhibition curve with a large enough effect in the signal ratio in the repeat runs, not every such curve was filed as active; the % refers to the signal ratio)
Outline: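 Antagonist mode: AR-bla HEK293 cells co-treated with test compounds and agonist R1881 for 16 h at 37C, 5% CO2. Beta-lactamase activity read as FRET fluorescence after 2 h room-temperature substrate loading.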

[8] = molecular target: Androgen receptor (Homo sapiens) (UniProt P10275); assay: qHTS assay to identify small molecule agonists of the androgen receptor (AR) signaling pathway using the MDA cell line (AID 743040; also: nearly all actives have a fitted effect of over 20% in size)
Outline: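 Luciferase agonist assay: 16 h compound exposure at 37C without CO2 in MDA-kb2 AR-luc cells, whose MMTV promoter responds to both AR and GR. Luminescence measured after 30 min room-temperature incubation with ONE-Glo.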

[9] = molecular target: Androgen receptor (Homo sapiens) (UniProt P10275); assay: qHTS assay to identify small molecule antagonists of the androgen receptor (AR) signaling pathway using the MDA cell line (AID 743042; also: nearly all actives have a fitted effect of over 55% in size)
Outline: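 Antagonist mode: compounds plus R1881 agonist added to MDA-kb2 AR-luc cells, incubated 16 h at 37C. Luciferase reporter luminescence quantified, with multiplexed CellTiter-Fluor readout for cell viability.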

Androgen receptor (Homo sapiens), sequence (P10275 whole entry, looked up): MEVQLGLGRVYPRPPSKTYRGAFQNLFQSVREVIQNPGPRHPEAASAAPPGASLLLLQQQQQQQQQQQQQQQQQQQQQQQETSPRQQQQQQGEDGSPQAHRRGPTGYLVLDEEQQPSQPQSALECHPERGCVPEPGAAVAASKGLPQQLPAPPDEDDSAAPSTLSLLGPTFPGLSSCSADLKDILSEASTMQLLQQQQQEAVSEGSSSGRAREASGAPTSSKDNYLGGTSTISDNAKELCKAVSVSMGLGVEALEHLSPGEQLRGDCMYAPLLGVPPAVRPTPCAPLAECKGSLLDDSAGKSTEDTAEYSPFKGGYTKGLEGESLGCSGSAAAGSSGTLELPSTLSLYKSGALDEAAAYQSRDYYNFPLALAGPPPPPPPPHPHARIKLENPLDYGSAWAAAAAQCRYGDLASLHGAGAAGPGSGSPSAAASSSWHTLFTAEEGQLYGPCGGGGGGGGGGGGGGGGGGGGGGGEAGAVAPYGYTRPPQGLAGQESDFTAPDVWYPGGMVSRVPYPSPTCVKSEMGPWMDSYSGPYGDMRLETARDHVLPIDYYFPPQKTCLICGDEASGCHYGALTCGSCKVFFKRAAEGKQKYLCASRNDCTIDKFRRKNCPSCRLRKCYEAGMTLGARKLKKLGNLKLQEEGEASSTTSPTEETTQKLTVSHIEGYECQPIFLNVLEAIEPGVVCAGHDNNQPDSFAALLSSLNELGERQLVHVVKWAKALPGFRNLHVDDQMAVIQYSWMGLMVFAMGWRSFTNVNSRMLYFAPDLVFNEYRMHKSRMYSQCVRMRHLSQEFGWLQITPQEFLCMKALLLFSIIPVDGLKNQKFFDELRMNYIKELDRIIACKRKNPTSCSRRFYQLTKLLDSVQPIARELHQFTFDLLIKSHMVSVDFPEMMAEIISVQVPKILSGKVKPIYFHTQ

Row | SMILES | Potency [1] | Potency [2] | Potency [3] | Potency [4] | outcome [5] | Potency [6] | Potency [7] | Potency [8] | Potency [9]
1 | CCN1CCCC1=O | inactive | inactive | inactive | inactive | inactive | inactive |  |  | 
2 | Nc1ccc(N=Nc2ccccc2)c(N)n1 | inactive | 4.22 µM (active) and 61.1 µM (active) | 4.22 µM (active) | 7.5 µM (active) | inactive | inactive |  |  | 
3 | C=CCOC(=O)CC(C)C | inactive | inactive | inactive | inactive | inactive | inactive |  |  | 
4 | CN/C(=C\[N+](=O)[O-])NCCSCc1ccc(CN(C)C)o1 | inactive | inactive | inactive | inactive | inactive | inactive |  |  | 
5 | Cc1c(N(C)CS(=O)(=O)O)c(=O)n(-c2ccccc2)n1C | inactive | inactive | inactive | inactive | inactive | inactive |  |  | 
6 | OCCCc1ccccc1 | inactive | inactive | inactive | inactive | inactive | inactive |  |  | 
7 | CCCCNC(=O)NS(=O)(=O)c1ccc(N)cc1 | inactive | inactive | inactive | inactive | inactive | inactive |  |  | 
8 | CC1=NN(c2ccccc2)C(=O)C1 | inactive | inactive | inactive | inactive | inactive | inactive |  |  | 
9 | Cn1cnc2c1c(=O)[nH]c(=O)n2C | inactive | inactive | inactive | inactive | inactive | inactive |  |  | 
10 | CN(C)C=O | inactive | inactive | inactive | inactive | inactive | inactive |  |  | 
11 | Cc1c(N(C)C)c(=O)n(-c2ccccc2)n1C | inactive | inactive | inactive | inactive | inactive | inactive |  |  | 
12 | CC(C)(C)NCC(O)c1ccc(O)c(CO)c1 (stereo unspecified) | inactive | inactive | inactive | inactive | inactive | inactive |  |  | 
13 | COC(=O)c1ccc(C=O)cc1 | inactive | inactive | inactive | inactive | inactive | inactive |  |  | 
14 | CCCCOCCOCCOC(C)=O | inactive | inactive | inactive | inactive | inactive | inactive |  |  | 
15 | COc1ccccc1O | inactive | inactive | inactive | inactive | inactive | inactive |  |  | 
16 | Nc1cccc(N)c1 | inactive | inactive | 17.2 µM (active) and inactive | 61 µM (active) and inactive | inactive | inactive |  |  | 
17 | CC1(C)O[C@@H]2[C@@H](CO[C@@]3(COS(N)(=O)=O)OC(C)(C)O[C@@H]23)O1 | inactive | inactive | inactive | inactive | inactive | inactive |  |  | 
18 | CC(=O)OC/C=C(C)/C=C/C=C(C)/C=C/C1=C(C)CCCC1(C)C | inactive | 61.1 µM (active) | inactive and 59.6 µM (active) and 54.5 µM (active) | 47.4 µM (active) and 30.6 µM (active) | inactive | inactive |  |  | 
19 | COc1ccc(C(=O)c2ccccc2)c(O)c1 |  |  |  |  |  |  | inactive | inactive | inactive
